# Screens: PubChem, National Center for Advancing Translational Sciences (NCATS)
# In the library only some 16% were active in any assay of this set; here they are far more common.
# TDP1 inh: qHTS Assay for Inhibitors of Tyrosyl-DNA Phosphodiesterase (TDP1); Tyrosyl-DNA phosphodiesterase 1 (Homo sapiens), Q9NUW8; recombinant TDP1, AlphaScreen DNA substrate cleavage; Potency, µM (series often up to 130 µM), for inactives: top-dose activity change, negative = inhibition, usual class: inhibitors; 0.28% of 350,000 active; AID 485290, 2010; note: potency is the fitted concentration of half-maximal effect; % is set by controls: 0 for no effect and ±100 for the full control effect; nearly all actives have a fitted effect of over 40% in size
# Target sequence (Q9NUW8 whole entry, looked up): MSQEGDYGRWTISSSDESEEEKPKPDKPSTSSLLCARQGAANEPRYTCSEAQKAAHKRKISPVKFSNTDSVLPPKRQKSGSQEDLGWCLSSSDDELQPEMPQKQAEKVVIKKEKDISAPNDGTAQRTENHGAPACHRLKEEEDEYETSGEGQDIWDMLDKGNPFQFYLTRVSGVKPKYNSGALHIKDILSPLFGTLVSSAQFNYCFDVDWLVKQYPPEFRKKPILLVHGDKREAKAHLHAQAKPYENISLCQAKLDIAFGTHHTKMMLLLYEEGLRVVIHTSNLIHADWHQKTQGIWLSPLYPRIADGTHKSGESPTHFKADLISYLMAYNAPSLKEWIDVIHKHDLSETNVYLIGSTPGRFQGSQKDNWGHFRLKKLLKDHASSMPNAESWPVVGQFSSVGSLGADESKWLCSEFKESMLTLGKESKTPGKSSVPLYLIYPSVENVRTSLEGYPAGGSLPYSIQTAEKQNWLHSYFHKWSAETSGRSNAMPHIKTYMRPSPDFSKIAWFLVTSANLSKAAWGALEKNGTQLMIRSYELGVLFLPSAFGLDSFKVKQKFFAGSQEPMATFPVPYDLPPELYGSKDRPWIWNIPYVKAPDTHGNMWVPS
#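 Compounds were preincubated with Tdp1 (1 nM final) for 15 min at room temperature before substrate (15 nM final) started a 5 min reaction; beads (10 ug/ml final) were then added for 10 min before AlphaScreen detection.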
# miR-21 act: qHTS Assay for Modulators of miRNAs and/orActivators of miR-21 | Potency, µM (highest dose often 38.3 µM), for the others: at the highest dose activity change, positive = activation, usual class: activators | 340,000 tested, under 10 active | AID 2288, 2010 | HeLa miR-21 FLuc reporter, luciferase, 48 h;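 note: % of control where 0% means no effect; miR-21 action dims this reporter so a rising signal means less miR-21 action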
#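 Using DMEM plus 10% FBS, HeLa miR-21-FLuc cells are incubated with test compounds (final up to about 40uM) for 48 hours; firefly luciferase signal is then imaged following reagent-mediated lysis.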
# DT40 TDP1 CPT: qHTS for Inhibitors of human tyrosyl-DNA phosphodiesterase 1 (TDP1): qHTS in cells in presence of CPT; chicken DT40 Tdp1-/-;hTDP1 cells + 20 nM CPT, ATP luminescence, 48 h; Potency, µM (doses to about 46.2 µM), inactives show top-dose activity change, negative = growth inhibition, hits mostly inhibitors; 12% of 420,000 active; AID 686979, 2013; note: potency is the fitted concentration of half-maximal effect; % is set by controls: 0 for no effect and ±100 for the full control effect; nearly all actives have a fitted effect of over 55% in size
#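 Chicken DT40 Tdp1-/- cells complemented with human TDP1, 400 cells/well, exposed to compounds plus 20 nM camptothecin for at least 48 h at 37 C; viability read as ATP content by CellTiter-Glo luminescence.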
# uPA surface inh: qHTS for Inhibitors of Cell Surface uPA Generation; Potency, µM (titrated, usually from 38.3 µM), for inactives: at the top dose activity change, negative = inhibition, usual class: inhibitors; AID 540303, 2011; 0.31% of 330,000 active; cell surface uPA generation assay, qHTS; active = well fitted inhibition curve with a large enough effect; inconclusive = small, poorly fitted or top-dose-only effect; inactive = no such curve, though single readings can be large or run the other way; tested in mouse RAW 264.7 cells; note: potency is the fitted concentration of half-maximal effect; % is set by controls: 0 for no effect and ±100 for the full control effect; nearly all actives have a fitted effect of over 55% in size
# TDP1 cell noCPT: qHTS for Inhibitors of human tyrosyl-DNA phosphodiesterase 1 (TDP1): qHTS in cells in absence of CPT. DT40 Tdp1-/- hTDP1 cells, no CPT, ATP luminescence, 48 h. Potency, µM (top dose mostly 46.2 µM), inactives show top-dose activity change, negative = growth inhibition, hits mostly inhibitors. 15% of 420,000 active. AID 686978, 2013; note: potency is the fitted concentration of half-maximal effect; % is set by controls: 0 for no effect and ±100 for the full control effect; nearly all actives have a fitted effect of over 55% in size
#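 Seeded 400 DT40-hTDP1 cells/well (vehicle DMSO, no 20 nM CPT); pinned compounds; ≥48 hr at 37 °C; CellTiter-Glo luminescence as viability measure.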
# * = called active by the depositor; ? = inconclusive; · = not tested or not shown; [ ] = another dose, or the depositor's remark. Unless noted, calls come from the whole dose curve; as a rule, active = well fitted curve in the direction sought with a large enough effect; inconclusive = small, poorly fitted or top-dose-only effect, or another doubt; inactive = no such curve, though single readings can be large; an effect the other way counts as inactive or inconclusive.
SMILES,TDP1 inh,miR-21 act,DT40 TDP1 CPT,uPA surface inh,TDP1 cell noCPT
Cc1ccc(N(CC(=O)N2CCCCCC2)S(C)(=O)=O)c(C)c1,·,·,-9%,·,-14%
O=C(NC1CCCC1)C1C(c2ccc(C(F)(F)F)cc2)=Nc2ccccc2N1C(=O)c1cc2ccccc2[nH]1 (stereo not drawn),·,·,?,·,13µM*
CC(=O)Cc1nsc(NC(=O)c2cc(-c3ccc(Cl)c(Cl)c3)oc2C)n1,4%,-2%,-11%,2%,?
CCOc1ccc(-c2cccc(NS(=O)(=O)c3ccccc3C(F)(F)F)c2)nn1,4%,-10%,?,·,26µM*
O=S(=O)(c1ccc(-c2ccccc2)cc1)N1CCCCC1,·,1%,?,7%,-29%
Cc1ccc(/C=C/C(=O)Nc2cccc(S(=O)(=O)N3CCOCC3)c2)o1,1%,-7%,23µM*,-1%,?
CCSc1nnc2c3cc(CC)ccc3n(C)c2n1,·,-21%,?,9%,?
Cc1cc(C)cc(N(C(=O)c2snc(C(N)=O)c2N)C(C(=O)NCC2CCCO2)c2cccs2)c1 (stereo not drawn),9%,-6%,23µM*,7%,26µM*
Cc1ccc(/C=N/n2c(-c3ccncc3)n[nH]c2=S)o1,7%,2%,-24%,2%,-20%
C=CCN(CC(O)c1cccc([N+](=O)[O-])c1)C(C)CCc1ccccc1 (stereo not drawn),·,2%,?,1%,21µM*
COc1ccc(CNC(=O)C[C@@H]2CC[C@@H](NS(=O)(=O)c3cccc(OC)c3)[C@@H](CO)O2)cc1,·,·,2%,·,-24%
Cc1nc2ncc(Br)cc2[nH]1,-1%,-5%,2%,-7%,-3%
COC(=O)C1CCN(Cc2ccc3c(c2)CN(C(=O)c2cc4cc(F)ccc4[nH]2)CCO3)CC1,·,·,-10%[9.04 µM],·,15µM*
Cc1ccc(C)c(C(=O)Nc2nc3ccccc3[nH]2)c1,5%[0.0935 µM],-27%,?,-11%,2.3µM*
C[N+](C)(CC#Cc1ccccc1)CC(=O)c1ccc(Cl)cc1,8%,3%,?,1%,?
NC(=S)NNc1ccc(Cl)c(Cl)c1,9%,19%,?,-4%,?
CN(C)c1ccc(-c2nccc(NCc3ccccc3)n2)cc1,8%[56.1 µM],·,?,·,16µM*
CC1(C)NC(=O)N(CC(O)CN2CCOCC2)C1=O (stereo not drawn),2%,0%,-4%,2%,1%
C/C(=N/NC(=O)c1cccs1)c1ccco1,-3%,-56%,-7%,-5%,-19%
Cn1c(=O)c2c(nc(SCc3cccnc3)n2Cc2ccccc2)n(C)c1=O,6%,-11%,?,-4%,?
O=C1C=CC(=O)N1c1ccc(Nc2ccccc2)cc1,·,·,5.8µM*,-14%,5.8µM*
O=C(COC(=O)C1CC2C=CC1C2)NCc1ccc(F)cc1 (stereo not drawn),3%,-2%,-1%,0%,-12%
CCC(C)(C)C(=O)OC1CC(C)C=C2C=CC(C)C(CCC3CC(O)CC(=O)O3)C21 (stereo not drawn),15%[56.1 µM],·,26µM*,·,21µM*
CCn1cc(C(=O)NCc2ccc3c(c2)OCO3)c(=O)c2cc(S(=O)(=O)N3CCOCC3)ccc21,2%,-6%,-41%,-5%,-17%
O=C(Nc1ccc(N2CCCCC2)cc1)c1ccc2c(c1)OCCO2,5%,4%,?,-13%,?
N#Cc1c[nH]n2c(NC3CCCC3)c(-c3ccc(Cl)cc3)nc12,11%,?,?,·,16µM*
Cc1cccc(NC(=O)CNC(=O)[C@H]2O[C@@H](n3ccc(=O)[nH]c3=O)[C@H](O)[C@@H]2O)c1C,·,·,-4%,·,-19%
